Compounds without any hit were thinned out: in the full panel of roughly 79,000, 15% have a hit. Calls of active or inactive are those of the source. Cut-off read from the data, not from the text of the source: active = growth inhibition above about 70%; inactive = the rest.
Assay: NCI Yeast Anticancer Drug Screen. Data for the sgs1 mgt1 strain (AID 161);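 note: 0% = growth of cultures given vehicle only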
Settings: S. cerevisiae sgs1 mgt1 strain, at 50.0 µM, stronger effect = higher value
Outline: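 Read-out: growth inhibition vs vehicle controls. Cells: mutant yeast strain deficient in DNA damage repair.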
For `CN(C)C1=C(c2ccccc2)C(=O)C(c2ccccc2)=C1c1ccccc1`, the growth inhibition was 22.1% (inactive). In the case of `COc1ccc(N2C(=O)CC(c3c[nH]c4ccccc34)C2=O)cc1` (centres undefined), the growth inhibition is reported as 1.05% (inactive). With `BrCCC[n+]1ccc2ccccc2c1-c1nccc2ccccc12` the growth inhibition was 54.2% (inactive). In the case of `CC#CCCCC1(C)CCNC1=S` (centres undefined), the growth inhibition is reported as 30.5% (inactive). For `Cc1nc([N+](=O)[O-])cn1/C=C/Cn1cc([N+](=O)[O-])nc1C`, the growth inhibition was 5% (inactive). In the case of `CCCOC(=O)C(O)Cc1ccccc1` (centres undefined), the growth inhibition is reported as 5.95% (inactive). In the case of `Nc1c(N=Nc2ccccc2)cc(S(=O)(=O)O)c2ccccc12`, the growth inhibition is reported as -1.65% (inactive). In the case of `CC(C)C1CCC2(C)C(CCC3C4(C)CCCC32OC4)C1` (centres undefined), the growth inhibition is reported as 0.75% (inactive). For `FC(F)(Br)C(F)(Cl)Br` (centres undefined), the growth inhibition was 17.6% (inactive). For `CCN1N=Nc2ccccc2NC1=O`, the growth inhibition was 8.45% (inactive). In the case of `CCCCn1cnc2c(SCCNC(=O)N(C)N=O)ncnc21`, the growth inhibition is reported as 10.3% (inactive). For `COc1ccc(N)c(C(O)CCNC(C)=O)c1` (centres undefined), the growth inhibition was -25.9% (inactive). With `O=c1[nH]c(=O)c2nc3cc(-c4ccc5nc6[nH]c(=O)[nH]c(=O)c6nc5c4)ccc3nc2[nH]1` the growth inhibition was 12.4% (inactive). In the case of `CCCCN1CSC(=S)N(CCCC)C1`, the growth inhibition is reported as 59.2% (inactive). For `CCCCCCC(O)C/C=C/CCCCCC/C(C(=O)OC)=C(/O)C(=O)OCC` (centres undefined), the growth inhibition was 11.5% (inactive). For `CC1=C(C)C(=O)OC1`, the growth inhibition was -0.9% (inactive). With `Cc1ccccc1NCc1ccccc1` the growth inhibition was 15.3% (inactive). For `CCC[n+]1ccccc1C`, the growth inhibition was -4.3% (inactive). With `CNC(=O)c1ccc(/C=C/c2c[nH]c3ccccc23)[n+](C)c1` the growth inhibition was -9.05% (inactive).
